TGFb inhibitor: blocks TGF-b signaling. HepG2 CAGA-GFP TGF-b/SMAD3 reporter, GFP fluorescence, 18 h; TGF-beta stimulated, 500 pg/mL final. Potency, µM (series often up to 46.1 µM), without a hit: top-dose activity, negative = inhibition, actives largely listed as inhibitors. 1.2% of 410,000 active; note: potency is the fitted concentration of half-maximal effect; % is set by controls: 0 for no effect and ±100 for the full control effect; nearly all actives have a fitted effect of over 65% in size
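Inhibition was scored as loss of TGF-beta-induced (500 pg/mL final, 18 hours, 37 degrees C) GFP in HEPG2 cells carrying a CAGA-GFP reporter, in DMEM with 1% FBS. Well GFP was summed per cell; Activity was normalised to unstimulated and stimulated DMSO wells, then concentration-response fitting.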
ATXN viability: reduces viability in counter-screen for ATXN expression inhibitors | S2 cells (HEK-293 line with an ATXN2-luciferase reporter) viability, CellTiter-Fluor protease fluorescence, 24 h | Potency, µM (doses to about 56.7 µM), most hits filed as cytotoxic | AID 651635 | 0.49% of 400,000 active; note: potency is the fitted concentration of half-maximal effect; nearly all actives have a fitted effect of over 40% in size
ATXN2 expr inh: inhibitors of ATXN2 expression | Potency, µM (top dose mostly 57 µM), inactives show top-dose activity change, negative = inhibition, hits mostly inhibitors | HEK-293 ATXN2-luciferase reporter, luminescence, 24 h | 0.72% of 360,000 active; note: potency is the fitted concentration of half-maximal effect; % is set by controls: 0 for no effect and ±100 for the full control effect; nearly all actives have a fitted effect of over 55% in size
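qHTS (up to 57 uM final) was run with 24 h compound exposure of reporter cells at 37 °C. Each well was multiplexed: SteadyGlo luminescence measured ATXN2-luciferase expression after a fluorogenic Gly-Phe-AFC viability readout (25 uM final).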
DRD3 agonist: D3 dopamine receptor (human) agonism; D3R DiscoveRx beta-arrestin cells, luminescence, 90 min; max activation, %; P35462; 0.58% of 410,000 active; in the data active = max activation above about 30%; note: 0% is about no effect
Target sequence (P35462 whole entry, looked up): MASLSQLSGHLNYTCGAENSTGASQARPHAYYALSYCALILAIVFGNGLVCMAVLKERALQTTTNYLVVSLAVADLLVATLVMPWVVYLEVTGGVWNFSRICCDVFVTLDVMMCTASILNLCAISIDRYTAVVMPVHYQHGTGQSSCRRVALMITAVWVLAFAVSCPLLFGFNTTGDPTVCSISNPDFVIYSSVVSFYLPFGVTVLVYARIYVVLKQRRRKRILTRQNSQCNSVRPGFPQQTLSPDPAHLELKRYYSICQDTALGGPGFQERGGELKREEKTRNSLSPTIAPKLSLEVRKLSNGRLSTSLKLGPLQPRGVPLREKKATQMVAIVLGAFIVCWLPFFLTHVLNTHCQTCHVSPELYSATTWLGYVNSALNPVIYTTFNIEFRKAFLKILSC
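Agonist-mode cell screen: cells plated at 1500/well and incubated overnight at 37 °C, then exposed to library compounds for 90 min at 37 °C. Detection reagent was added for 30–60 min at room temperature, and luminescence was read.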
HepG2 viability: counter-screen for TGF-b inhibitors: cytotoxicity in HepG2 cells | HepG2 CAGA-GFP viability, ATP luminescence, 18 h | Potency, µM (series often up to 46.1 µM), for the others: top-dose activity change, negative = cytotoxicity, usual class: cytotoxic | 0.76% of 410,000 active | AID 588856; note: potency is the fitted concentration of half-maximal effect
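CellTiter-Glo luminescence gave cytotoxicity after 18 hours at 37 degrees C. The cells were HepG2 CAGA-GFP in 1% FBS DMEM, stimulated with 500 pg/mL TGF-beta after compound addition. %Activity was normalised to no-cell wells (complete cell-killing) and DMSO (no toxicity), and curves were fitted and classified.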
D3 antag: antagonists of human D3 dopamine receptor; P35462; D3R cells, DiscoveRx beta-arrestin luminescence, antagonist mode; hits give low values; max response, negative = inhibition, %; 2.5% of 360,000 active; in the data active = max response below about -50%; inconclusive = no clear call, values can overlap the other calls; note: % is set by controls: 0 for no effect and ±100 for the full control effect
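Cells plated overnight at 1500 cells/well, then exposed to library compounds with dopamine controls for 90 minutes at 37 degrees C. DiscoveRx reagent added for 30–60 minutes at room temperature; luminescence read, quantitative HTS format.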
Active calls of the source: *; i = inactive; ? = inconclusive; / = not tested or not shown; ! = repeats disagree. Most compounds without a hit are left out; they make up all but 4.7% or so of the library. Unless noted, calls come from the whole dose curve; as a rule, active = well fitted curve in the direction sought with a large enough effect; inconclusive = small, poorly fitted or top-dose-only effect, or another doubt; inactive = no such curve, though single readings can be large; an effect the other way counts as inactive or inconclusive.

SMILES	TGFb inhibitor	ATXN viability	ATXN2 expr inh	DRD3 agonist	HepG2 viability	D3 antag
CCc1cccc(CC)c1NC(=O)CN1CCN(c2ccccc2)CC1	6%	i	-18%	-10	2%	-76*
C=CCOc1ccccc1C(=O)/C=C1/C(=O)Nc2ccccc21	?	?	-14%	-15	6.3µM*	?
CCSc1nnc(NC(=O)c2nc(S(=O)(=O)Cc3ccc(F)cc3)ncc2Cl)s1	?	?	?	-18	-46%	-68*
C[C@]12CC[C@H](O)C[C@@H]1CC[C@@H]1[C@@H]2CC[C@@]2(C)[C@H]1CCC(=O)[C@]21CCCO1	1%	i	-2%	4	-14%	13
Cc1cc2ccc(Cl)nc2nc1C	0%	/	/	/	1%	/
Cc1nn(S(=O)(=O)c2cccs2)c(C)c1Sc1ccc([N+](=O)[O-])cc1	7%	i	-31%	3	3%	9
O=S(=O)(c1ccccc1)c1nc(-c2ccccc2Cl)oc1NCCN1CCOCC1	-3%	i	-23%	-14	-30%	-22
COC(=O)CN1C(=O)C(O)(CC(=O)c2cccc(Br)c2)c2ccccc21 (stereo unspecified)	-13%	i	-18%	-18	-58%	-6
O=[N+]([O-])c1cccnc1S(=O)(=O)c1ccccc1	11µM*	?	-31%	-9	3.5µM*	-74*
OCC1(CCc2ccccc2)CCCN(CCCc2ccccc2)C1 (stereo unspecified)	4%	i	-16%	-22	-34%	-70*
Cc1ccc2nc(N3CCN(C(=O)C4COc5ccccc5O4)CC3)sc2c1 (stereo unspecified)	?	/	/	4	-31%	/
C[C@@H]1O[C@H](O[C@@H]2[C@@H](Oc3cc(O)c4c(c3)O[C@H](c3ccc(O)cc3)CC4=O)O[C@@H](CO)[C@@H](O)[C@H]2O)[C@@H](O)[C@H](O)[C@@H]1O	/	i	/	/	/	/
CN1C(=O)C(C)(C)c2cc(S(=O)(=O)NCc3ccc(C(=O)Nc4ccc(Cl)cc4)cc3)ccc21	4µM*	/	/	12	-28%	/
COc1cc2cc(CNc3ccccc3)c(=O)n(CC(=O)Nc3cccc(Cl)c3C)c2cc1OC	4%	i	7%	29	-23%	/
CCN(c1ccccc1)S(=O)(=O)c1cccc(C(=O)NCC(c2ccco2)N2CCCCC2)c1 (stereo unspecified)	-3%	?	-32%	-22	-5%	?
Cc1ccc[n+](C(C)C(=O)Nc2ccc(C)c([N+](=O)[O-])c2)c1 (stereo unspecified)	-19%	i	12%	-11	8%	-70*
O=C(COCCOCCOCC(=O)Nc1c(I)cc(I)c(C(=O)O)c1I)Nc1c(I)cc(I)c(C(=O)O)c1I	/	i	12%	-18	/	/
Cc1ccc(NC(=O)c2cc(S(=O)(=O)N(C)C3CCCCC3)ccc2F)cc1C	0%	i	1%	5	-34%	/
CCCCNC(=O)Cn1c(SCc2cccc(C)c2)nc2ccncc21	-3%	/	/	/	-11%	/
O=C(Nc1ccc(S(=O)(=O)N2CCOCC2)cc1)c1cc(Cl)ccc1NS(=O)(=O)c1ccc(Cl)s1	/	16µM*!	-12%	/	/	/
CCCC[C@@H](CNC)NC[C@H](NCCCCC1CCCCC1)C(C)C	?	?	25µM*	8	-99%	0
CCc1c(C)sc2nc(C(C)C)nc(SCC(=O)N3CCc4ccccc4C3)c12	-15%	?	-25%	50*	1%	58
COc1cc(C(=O)NCC(c2cccs2)N(C)C)cc(Cl)c1OC(C)C (stereo unspecified)	-13%	i	3%	-10	-25%	-76*
CC(NC(=O)CCNC(=O)c1ccccc1Cl)c1ccc(-n2ccnc2)cc1 (stereo unspecified)	-6%	i	5%	0	-11%	-59*
Clc1ccc(CN2CCC(c3ccccc3)CC2)cc1	-9%	i	/	1	4%	-131*
SMILES	TGFb inhibitor	ATXN viability	ATXN2 expr inh	DRD3 agonist	HepG2 viability	D3 antag
COc1ccc2ccc(OC)c(/C=N/NC(=O)c3cc4ccccc4o3)c2c1	6%	i	/	-8	-9%	-87*
CCCCN(C)C(=O)Cn1ncc2c([nH]c3ccc(C)cc32)c1=O	2%	i	10%	6	-4%	/
Cc1nccc(-c2cccc(N/N=C(\C#N)C(=O)c3ccccc3)c2)n1	2%	i	/	-1	-22%	33
Cc1cccc(-c2ccc3[nH]c4c(c3c2)CCN2C[C@@H]([C@H](C)O)[C@@H](N(C)C(=O)Nc3ccc(F)cc3)C[C@@H]42)c1	?	/	?	-4	-116%	-14
COc1cccc2sc(N(Cc3cccnc3)C(=O)C3COc4ccccc4O3)nc12 (stereo unspecified)	?	/	/	1	-54%	/
Cc1[nH]c2ccccc2c1C(=O)C(C)Sc1nc2ccccc2c(=O)n1Cc1cccnc1 (stereo unspecified)	9%	/	/	/	-2%	/
CCCCn1c(SCC(=O)Nc2nnc(C(C)C)s2)nc2c1c(=O)n(C)c(=O)n2C	13%	i	-17%	41*	-32%	4
CCOC(=O)C1=C(CN2CCN(c3ccc(C)cc3C)CC2)NC(=O)NC1c1ccc(OC)cc1 (stereo unspecified)	-28%	/	/	0	-10%	/
CC(O)COCC1OC2OC3C(COCC(C)O)OC(OC4C(COCC(C)O)OC(OC5C(COCC(C)O)OC(OC6C(COCC(C)O)OC(OC7C(COCC(C)O)OC(OC8C(COCC(C)O)OC(OC1C(OCC(C)O)C2OCC(C)O)C(OCC(C)O)C8OCC(C)O)C(OCC(C)O)C7OCC(C)O)C(OCC(C)O)C6OCC(C)O)C(OCC(C)O)C5OCC(C)O)C(OCC(C)O)C4OCC(C)O)C(OCC(C)O)C3OCC(C)O (stereo unspecified)	-11%	/	/	/	-7%	/
CSCCC(NC(=O)c1ccccc1)C(=O)NC1CC1 (stereo unspecified)	10%	i	11%	34*	12%	10
NNC(=S)NC1CCCCCCCCCCC1	10µM*	i	/	-13	8.9µM*	-28
CCN1C[C@@H]2[C@@H]3C(=O)N(Cc4ccccc4)C(=O)[C@@H]3[C@](Cc3ccccc3)(C1=O)N2C(=O)c1ccc(C(C)(C)C)cc1	1%	32µM*	?	-14	1%	2
Cc1nn2c(=O)cc(COC(=O)c3cccs3)nc2s1	-2%	i	13%	5	4%	/

Screening results from PubChem.
